In PubChem BioAssay (NCATS) one finds outcome and Potency data, which are given here for 15 compounds.

Assay [1] concerns the target Alpha-galactosidase A (Homo sapiens) (UniProt P06280). In words: Counterscreen for Glucocerebrosidase Inhibitors: qHTS Assay for Human alpha-Galactosidase at pH 4.5 (AID 992). An outline of the steps:
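Read-out is 4-methylumbelliferone fluorescence (365 nm excitation, 440 nm emission) after a pH 10 NaOH/glycine stop. Reactions held 2 nM enzyme and 80 uM substrate at pH 4.5 for 20 min at room temperature.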
A general note: Counterscreens check selectivity or assay interference.

Assay [2] concerns the target alpha-glucosidase (Oryza sativa, rice) (UniProt Q653V4). In words: Counterscreen for Glucocerebrosidase Inhibitors: qHTS Assay for Rice alpha-Glucosidase at pH 5.0 (AID 997). An outline of the steps:
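Rice alpha-glucosidase (4 nM final) with 400 uM 4-methylumbelliferyl-alpha-D-glucopyranoside in citrate buffer pH 5.0, 20 min at room temperature, stopped at pH 10; fluorescence 365/440 nm, compounds 0.7 nM–77 uM, AC50 from Hill fits.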

Assay [3] deals with DNA repair nuclease/redox regulator APEX1 (Homo sapiens) (UniProt P27695). In words: qHTS Validation Assay for Inhibitors of the Human Apurinic/apyrimidinic Endonuclease 1 (APE1) (AID 1705; note: potency is the fitted concentration of half-maximal effect). An outline of the steps: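 Activity read as rising fluorescence (598 nm emission, 525 nm excitation) from incision of a TAMRA/BHQ-2 duplex carrying a THF abasic site (50 nM). Compound and enzyme sat 15 min at RT before substrate start; signal change between first and third 60-s reads.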
Sequence of DNA repair nuclease/redox regulator APEX1 (Homo sapiens) (P27695 whole entry, looked up): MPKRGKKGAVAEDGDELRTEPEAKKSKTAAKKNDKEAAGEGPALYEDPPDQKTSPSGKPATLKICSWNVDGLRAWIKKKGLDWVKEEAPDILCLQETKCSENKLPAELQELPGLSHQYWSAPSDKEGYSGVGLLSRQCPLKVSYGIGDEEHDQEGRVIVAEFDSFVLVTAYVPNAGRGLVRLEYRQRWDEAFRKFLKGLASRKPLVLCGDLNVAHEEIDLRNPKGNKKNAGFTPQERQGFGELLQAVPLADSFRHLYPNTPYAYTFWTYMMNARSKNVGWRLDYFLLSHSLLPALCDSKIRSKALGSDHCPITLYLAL
A general note: qHTS replaces the single test concentration by a dilution series.

Assay [4] in a line: Counterscreen for APE1 Inhibitors: Fluorescent Dye Displacement Validation Assay (AID 1707). An outline of the steps:
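ThO 250 nM + dsDNA 50 nM (THF abasic site, 5'-TAMRA), Tris-HCl pH7.5/50mM NaCl/2 mM MgCl2/0.01% Tween-20; compounds pin-transferred; ex 480/em 540 nm endpoint. Neutral = no compound; no-DNA ThO wells = negative control.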

The target of assay [5] is Endonuclease 4 (Escherichia coli (strain K12)) (UniProt P0A6C1). In words: Counterscreen for APE1 Inhibitors: qHTS Validation Assay for Inhibitors of Endonuclease IV (AID 1708). An outline of the steps: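 Enzymatic AP-site incision assay using a double-stranded THF substrate labelled with TAMRA and BHQ-2; released fluorescence signals activity. Enzyme 2 nM, substrate 50 nM, 15 min compound preincubation.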

Assay [6] in a line: qHTS for differential inhibitors of proliferation of Plasmodium falciparum line 7G8 (AID 1815).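 Note: parasite growth measured after three days of incubation.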 Note: potency is the fitted concentration of half-maximal effect.
The nature of assay [7]: qHTS for differential inhibitors of proliferation of Plasmodium falciparum line GB4 (AID 1816).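 Note: parasite growth measured after 72 h incubation.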 Note: potency is the fitted concentration of half-maximal effect. The note with it: Potency: Plasmodium falciparum GB4 proliferation inhibition.
Assay [8] is described as follows: qHTS for differential inhibitors of proliferation of Plasmodium falciparum line 3D7 (AID 1876). Note: potency is the fitted concentration of half-maximal effect.
Assay [9] can be described thus: qHTS for differential inhibitors of proliferation of Plasmodium falciparum line D10 (AID 1877).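 Note: parasites grown with compound for 72 h before DNA staining.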 Note: potency is the fitted concentration of half-maximal effect.

Each structure is given as a SMILES string. Inconclusive results are not listed. Active and inactive are the calls of the source. Calls come from the whole dose curve; as a rule, active = well fitted curve in the direction sought with a large enough effect; inconclusive = small, poorly fitted or top-dose-only effect, or another doubt; inactive = no such curve, though single readings can be large; an effect the other way counts as inactive or inconclusive.

Sequence of Alpha-galactosidase A (Homo sapiens) (P06280 whole entry, looked up): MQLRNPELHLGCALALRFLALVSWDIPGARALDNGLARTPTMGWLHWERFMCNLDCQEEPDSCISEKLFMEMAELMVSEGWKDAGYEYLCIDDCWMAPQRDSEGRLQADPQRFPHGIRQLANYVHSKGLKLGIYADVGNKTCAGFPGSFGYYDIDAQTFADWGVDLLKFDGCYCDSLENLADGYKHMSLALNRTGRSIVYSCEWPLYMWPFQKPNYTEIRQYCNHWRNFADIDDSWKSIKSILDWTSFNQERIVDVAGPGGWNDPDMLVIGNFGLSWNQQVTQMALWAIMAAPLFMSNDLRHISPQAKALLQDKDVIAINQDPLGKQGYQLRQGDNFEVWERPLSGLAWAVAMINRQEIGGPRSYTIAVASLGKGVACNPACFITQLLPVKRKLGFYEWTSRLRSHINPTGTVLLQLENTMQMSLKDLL

For the compound `Fc1ccc(CN(C2=NCCN2)c2c(Cl)cccc2Cl)cc1`, the call in assay [1] and in [2] was inactive. Besides, the Potency result in [3], in [4] and in assay [5] was “inactive” each time. For the same compound, the Potency in assay [6] is 6.31 µM (active); in [7] it was 5.62 µM (active); in assay [8], 11.2 µM (active).

Consider `O=C1OC(=O)C2C3CCC(O3)C12` (stereo not drawn), for which the Potency entry in assay [3], in assay [4], in [5], in assay [6] and in assay [8] was “inactive” each time.

As for `NC(=O)CNCCC(c1ccccc1)c1ccccc1`, the call in assay [1] and in [2] was inactive. The Potency entry in assay [3], in assay [4], in assay [5] and in assay [9] was “inactive” throughout. In addition, the Potency in assay [6] was 4.47 µM (active).

Consider `O=c1ccc2c(OCCCCc3ccccc3)c3ccoc3cc2o1`, for which the call in [1] and in assay [2] was inactive. The Potency result in [3] and in assay [4] was “inactive” each time. Also, the Potency in assay [7] was 11.2 µM (active); in [9], 12.6 µM (active).

As for `Nc1ncnc2c1ncn2C1CCCC1`, the call in assay [1] and in assay [2] was inactive. For the same compound, the Potency entry in assay [3], in [4], in assay [5], in assay [6] and in assay [9] was “inactive” in each case.

As to `C=C1C(=O)O[C@@H]2[C@H]3O[C@]3(C)CCC=C(C)CC[C@@H]12`, the Potency result in assay [3] and in assay [4] was “inactive” each time. Further, the Potency in [6] was 11.2 µM (active).

For `O=C1Cc2c([nH]c3ccc(Br)cc23)-c2ccccc2N1`, the call in assay [1] and in assay [2] was inactive. In addition, the Potency result in assay [3] and in assay [4] was “inactive” in each case. Also, the Potency in [6] is 8.91 µM (active); in assay [7], 10 µM (active); in [8], 11.2 µM (active); in assay [9], 11.2 µM (active).

Turning to `COc1ccc(NC(=O)c2ccc(-c3ccc(-c4noc(C)n4)cc3C)cc2)cc1N1CCN(C)CC1`, the compound was called inactive in assay [1] and in assay [2]. Besides, the Potency result in [3], in [4] and in [5] was “inactive” each time. The Potency was 4.47 µM (active) in assay [6], 3.98 µM (active) in assay [7], 2.82 µM (active) in [8] and 2.51 µM (active) in assay [9].

In the case of `COc1ccccc1N1CCN(CCN(C(=O)c2ccc(F)cc2)c2ccccn2)CC1`, the outcome in [1] and in [2] was inactive. In addition, the Potency result in assay [3], in assay [4] and in [5] was “inactive” each time.

As to `COc1cc(N)c(Cl)cc1C(=O)OCCN1CCCCC1`, the call in assay [1] and in [2] was inactive. The Potency result in assay [3], in assay [4], in assay [8] and in assay [9] was “inactive” each time.

Consider `Nc1nc2ccc(Cl)cc2c2nc(-c3ccco3)nn12`, for which the outcome in assay [1] and in assay [2] was inactive. Besides, the Potency result in assay [3], in assay [4] and in [5] was “inactive” throughout.

Regarding `c1ccc2nc(C3=NCCN3)ccc2c1`, the compound was classed as inactive in [1] and in assay [2]. The Potency entry in [3], in assay [4], in assay [5], in [6], in assay [8] and in assay [9] was “inactive” throughout.

In the case of `O=c1[nH]c2ccccc2c2ccccc12`, the outcome in assay [1] and in [2] was inactive. Also, the Potency entry in assay [3], in assay [4], in [5], in assay [7] and in assay [8] was “inactive” each time.

On to `CCCCCCCCCCC/C=C\C(C)(C)/C=C\CCCC(=O)O`, for which the result in assay [1] and in assay [2] was inactive. Moreover, in assay [3], the Potency was 35.5 µM (active). Moreover, the Potency result in [4], in [7], in assay [8] and in [9] was “inactive” each time.

Consider `O=S(=O)(c1cccc2c(Cl)cccc12)N1CCCNCC1`, for which the call in assay [1] and in assay [2] was inactive. Further, the Potency entry in assay [3] and in assay [4] was “inactive” throughout. Besides, the Potency was 5.01 µM (active) in [6], 3.16 µM (active) in assay [7] and 14.1 µM (active) in [8].
